# Assay results published in PubChem BioAssay AID1159580 (chemical genetic matrix, 2015).
# The campaign covered roughly 5,500 compounds. About 2,000 (36%) were called active. Another 18% or so got no clear call; they are omitted. This is one part of the list. Values without a mark were called inactive. No stated cut-off is given here; in the data, active means normalized growth mostly below about 0.91 (no sharp cut-off); inconclusive means no clear call, values can overlap the other calls; inactive means mostly above about 0.92.
# Test: chemical genetic growth profiling, strain panel (AID 1159580);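 further: tested at 20 µM; growth read once vehicle control cultures reached saturation at 30 °C; 1 = growth at the plate median or of vehicle wells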
# Conditions: growth OD
# [1] = S. cerevisiae deletion strains, locus YDL101C, strain DUN1, stronger effect = lower value
# [2] = S. cerevisiae deletion strains, locus YHR030C, strain SLT2, stronger effect = lower value
smiles,measurement,setting,value
CC(C)(C)C(=O)c1sc2sc(C(=O)C(C)(C)C)c(N)c2c1N,normalized growth,"S. cerevisiae deletion strains, locus YAR019C, strain CDC15, stronger effect = lower value",0.993
same,normalized growth,"S. cerevisiae deletion strains, locus YBL105C, strain PKC1, stronger effect = lower value",0.992
same,normalized growth,"S. cerevisiae deletion strains, locus YBR135W, strain CKS1, stronger effect = lower value",0.984
same,normalized growth,"S. cerevisiae deletion strains, locus YBR136W, strain MEC1, stronger effect = lower value",0.984
same,normalized growth,"S. cerevisiae deletion strains, locus YBR160W, strain CDC28, stronger effect = lower value",0.994
same,normalized growth,"S. cerevisiae deletion strains, locus YDL017W, strain CDC7, stronger effect = lower value",0.993
same,normalized growth,"S. cerevisiae deletion strains, locus YDL028C, strain MPS1, stronger effect = lower value",0.992
same,normalized growth,[1],0.981
same,normalized growth,"S. cerevisiae deletion strains, locus YDL108W, strain KIN28, stronger effect = lower value",0.989
same,normalized growth,"S. cerevisiae deletion strains, locus YDL132W, strain cdc53, stronger effect = lower value",0.975
same,normalized growth,"S. cerevisiae deletion strains, locus YDL214C, strain PRR2, stronger effect = lower value",0.835
same,normalized growth,"S. cerevisiae deletion strains, locus YDR052C, strain DBF4, stronger effect = lower value",0.999
same,normalized growth,"S. cerevisiae deletion strains, locus YDR054C, strain cdc34, stronger effect = lower value",0.983
same,normalized growth,"S. cerevisiae deletion strains, locus YDR226W, strain ADK1, stronger effect = lower value",0.976
same,normalized growth,"S. cerevisiae deletion strains, locus YDR477W, strain SNF1, stronger effect = lower value",0.875
same,normalized growth,"S. cerevisiae deletion strains, locus YER123W, strain YCK3, stronger effect = lower value",0.752
same,normalized growth,"S. cerevisiae deletion strains, locus YER133W, strain GLC7, stronger effect = lower value",0.862
same,normalized growth,"S. cerevisiae deletion strains, locus YFL009W, strain cdc4, stronger effect = lower value",0.988
same,normalized growth,"S. cerevisiae deletion strains, locus YFL029C, strain CAK1, stronger effect = lower value",0.991
same,normalized growth,"S. cerevisiae deletion strains, locus YFR003C, strain YPI1, stronger effect = lower value",0.997
same,normalized growth,"S. cerevisiae deletion strains, locus YFR019W, strain FAB1, stronger effect = lower value",0.47 (active)
same,normalized growth,"S. cerevisiae deletion strains, locus YFR028C, strain CDC14, stronger effect = lower value",0.982
same,normalized growth,"S. cerevisiae deletion strains, locus YGR040W, strain KSS1, stronger effect = lower value",0.879
same,normalized growth,"S. cerevisiae deletion strains, locus YGR052W, strain FMP48, stronger effect = lower value",0.689
same,normalized growth,"S. cerevisiae deletion strains, locus YGR092W, strain DBF2, stronger effect = lower value",0.894
same,normalized growth,[2],0.152 (active)
same,normalized growth,"S. cerevisiae deletion strains, locus YHR079C, strain IRE1, stronger effect = lower value",0.274 (active)
same,normalized growth,"S. cerevisiae deletion strains, locus YHR082C, strain KSP1, stronger effect = lower value",0.62
same,normalized growth,"S. cerevisiae deletion strains, locus YHR205W, strain SCH9, stronger effect = lower value",0.872
same,normalized growth,"S. cerevisiae deletion strains, locus YIL147C, strain SLN1, stronger effect = lower value",0.995
same,normalized growth,"S. cerevisiae deletion strains, locus YJL095W, strain BCK1, stronger effect = lower value",0.52
same,normalized growth,"S. cerevisiae deletion strains, locus YJL128C, strain PBS2, stronger effect = lower value",0.931
same,normalized growth,"S. cerevisiae deletion strains, locus YJL157C, strain FAR1, stronger effect = lower value",0.785
same,normalized growth,"S. cerevisiae deletion strains, locus YJR016C, strain ILV3, stronger effect = lower value",0.99
same,normalized growth,"S. cerevisiae deletion strains, locus YJR066W, strain TOR1 (second series), stronger effect = lower value",0.823
same,normalized growth,"S. cerevisiae deletion strains, locus YJR066W, strain TOR1, stronger effect = lower value",0.589
same,normalized growth,"S. cerevisiae deletion strains, locus YKL048C, strain ELM1, stronger effect = lower value",0.983
same,normalized growth,"S. cerevisiae deletion strains, locus YKL067W, strain YNK1, stronger effect = lower value",0.902
same,normalized growth,"S. cerevisiae deletion strains, locus YKL101W, strain HSL1, stronger effect = lower value",0.962
same,normalized growth,"S. cerevisiae deletion strains, locus YKL193C, strain SDS22, stronger effect = lower value",0.987
same,normalized growth,"S. cerevisiae deletion strains, locus YKL203C, strain TOR2, stronger effect = lower value",0.936
same,normalized growth,"S. cerevisiae deletion strains, locus YLR113W, strain HOG1, stronger effect = lower value",0.663 (active)
same,normalized growth,"S. cerevisiae deletion strains, locus YLR133W, strain CKI1, stronger effect = lower value",0.888
same,normalized growth,"S. cerevisiae deletion strains, locus YLR403W, strain SFP1, stronger effect = lower value",0.851
same,normalized growth,"S. cerevisiae deletion strains, locus YML070W, strain DAK1, stronger effect = lower value",0.704
same,normalized growth,"S. cerevisiae deletion strains, locus YMR001C, strain CDC5, stronger effect = lower value",0.993
same,normalized growth,"S. cerevisiae deletion strains, locus YMR205C, strain PFK2 (second series), stronger effect = lower value",0.965
same,normalized growth,"S. cerevisiae deletion strains, locus YMR277W, strain FCP1, stronger effect = lower value",0.989
same,normalized growth,"S. cerevisiae deletion strains, locus YNL006W, strain LST8, stronger effect = lower value",0.999
same,normalized growth,"S. cerevisiae deletion strains, locus YNL020C, strain ARK1, stronger effect = lower value",0.892
same,normalized growth,"S. cerevisiae deletion strains, locus YNL161W, strain CBK1, stronger effect = lower value",0.994
same,normalized growth,"S. cerevisiae deletion strains, locus YNL183C, strain NPR1, stronger effect = lower value",0.855
same,normalized growth,"S. cerevisiae deletion strains, locus YNL207W, strain RIO2, stronger effect = lower value",0.989
same,normalized growth,"S. cerevisiae deletion strains, locus YNL222W, strain SSU72, stronger effect = lower value",0.993
same,normalized growth,"S. cerevisiae deletion strains, locus YNL307C, strain MCK1 (second series), stronger effect = lower value",0.97
same,normalized growth,"S. cerevisiae deletion strains, locus YOL078W, strain AVO1, stronger effect = lower value",0.987
same,normalized growth,"S. cerevisiae deletion strains, locus YOL136C, strain PFK27, stronger effect = lower value",0.6 (active)
same,normalized growth,"S. cerevisiae deletion strains, locus YOR061W, strain CKA2, stronger effect = lower value",0.915
same,normalized growth,"S. cerevisiae deletion strains, locus YOR119C, strain RIO1, stronger effect = lower value",1.01
same,normalized growth,"S. cerevisiae deletion strains, locus YOR231W, strain MKK1, stronger effect = lower value",0.682
same,normalized growth,"S. cerevisiae deletion strains, locus YOR329C, strain SCD5, stronger effect = lower value",0.991
same,normalized growth,"S. cerevisiae deletion strains, locus YPL031C, strain PHO85, stronger effect = lower value",0.804
same,normalized growth,"S. cerevisiae deletion strains, locus YPL153C, strain RAD53, stronger effect = lower value",0.692
same,normalized growth,"S. cerevisiae deletion strains, locus YPL204W, strain HRR25, stronger effect = lower value",0.646 (active)
same,normalized growth,"S. cerevisiae deletion strains, locus YPL209C, strain IPL1, stronger effect = lower value",0.993
same,normalized growth,"S. cerevisiae deletion strains, locus YPL256C, strain CLN2, stronger effect = lower value",0.326 (active)
same,normalized growth,"S. cerevisiae deletion strains, locus YPR025C, strain CCL1, stronger effect = lower value",0.991
same,normalized growth,"S. cerevisiae deletion strains, locus YPR106W, strain ISR1, stronger effect = lower value",0.995
same,normalized growth,"S. cerevisiae deletion strains, locus YPR111W, strain DBF20, stronger effect = lower value",0.99
same,normalized growth,"S. cerevisiae deletion strains, strain NNK1, stronger effect = lower value",0.996
same,normalized growth,"S. cerevisiae deletion strains, strain TSCII, stronger effect = lower value",0.994
CC(C)(C)c1ccc(-c2cc(N)c(C(N)=O)s2)cc1,normalized growth,"S. cerevisiae deletion strains, locus YAL013W, strain DEP1, stronger effect = lower value",0.978
same,normalized growth,"S. cerevisiae deletion strains, locus YBR229C, strain ROT2, stronger effect = lower value",0.997
same,normalized growth,"S. cerevisiae deletion strains, locus YCL061C, strain MRC1, stronger effect = lower value",1.01
same,normalized growth,[1],1.01
same,normalized growth,"S. cerevisiae deletion strains, locus YDR150W, strain NUM1, stronger effect = lower value",0.974
same,normalized growth,"S. cerevisiae deletion strains, locus YEL061C, strain CIN8, stronger effect = lower value",0.967
same,normalized growth,"S. cerevisiae deletion strains, locus YGR078C, strain PAC10, stronger effect = lower value",1.01
same,normalized growth,[2],0.761
same,normalized growth,"S. cerevisiae deletion strains, locus YHR087W, strain rtc3, stronger effect = lower value",1.02
same,normalized growth,"S. cerevisiae deletion strains, locus YJR043C, strain POL32, stronger effect = lower value",0.979
same,normalized growth,"S. cerevisiae deletion strains, locus YJR075W, strain HOC1, stronger effect = lower value",1
same,normalized growth,"S. cerevisiae deletion strains, locus YKL190W, strain CNB1, stronger effect = lower value",1
same,normalized growth,"S. cerevisiae deletion strains, locus YLR039C, strain RIC1, stronger effect = lower value",0.93
same,normalized growth,"S. cerevisiae deletion strains, locus YLR058C, strain SHM2 (second series), stronger effect = lower value",1.01
same,normalized growth,"S. cerevisiae deletion strains, locus YLR085C, strain ARP6, stronger effect = lower value",0.987
same,normalized growth,"S. cerevisiae deletion strains, locus YLR262C, strain YPT6, stronger effect = lower value",0.827
same,normalized growth,"S. cerevisiae deletion strains, locus YML094W, strain GIM5, stronger effect = lower value",1.01
same,normalized growth,"S. cerevisiae deletion strains, locus YMR219W, strain ESC1, stronger effect = lower value",0.996
same,normalized growth,"S. cerevisiae deletion strains, locus YMR263W, strain SAP30, stronger effect = lower value",0.967
same,normalized growth,"S. cerevisiae deletion strains, locus YMR307W, strain GAS1, stronger effect = lower value",0.881
same,normalized growth,"S. cerevisiae deletion strains, locus YNL153C, strain GIM3, stronger effect = lower value",1
same,normalized growth,"S. cerevisiae deletion strains, locus YNL298W, strain CLA4 (second series), stronger effect = lower value",0.966
same,normalized growth,"S. cerevisiae deletion strains, locus YNL322C, strain KRE1, stronger effect = lower value",0.985
same,normalized growth,"S. cerevisiae deletion strains, locus YNR030W, strain Alg12, stronger effect = lower value",0.942
same,normalized growth,"S. cerevisiae deletion strains, locus YOL006C, strain TOP1, stronger effect = lower value",0.946
same,normalized growth,"S. cerevisiae deletion strains, locus YPL055C, strain LGE1, stronger effect = lower value",0.916
same,normalized growth,"S. cerevisiae deletion strains, locus YPL241C, strain CIN2, stronger effect = lower value",0.983
same,normalized growth,"S. cerevisiae deletion strains, locus YPR135W, strain CTF4, stronger effect = lower value",0.783
same,normalized growth,"S. cerevisiae strains, strain wild type, stronger effect = lower value",0.989
